Reference: PubChem BioAssay AID1159580 (chemical genetic matrix, 2015)
Screen size: about 5,500 compounds; about 2,000 (36%) were called active. About 18% were inconclusive and are not listed. Cut-off read from the data, not from the text of the source: active = normalized growth mostly below about 0.91 (no sharp cut-off); inconclusive = no clear call, values can overlap the other calls; inactive = mostly above about 0.92. The list shows a part of the results.

Experiment: chemical genetic growth profiling, strain panel (AID 1159580);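 note: tested at 20 µM; growth read once vehicle control cultures reached saturation at 30 °C; 1 = growth at the plate median or of vehicle wells; lower values mean less growth of the strain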
Settings: S. cerevisiae deletion strains, growth OD
[1] = locus YAR019C, strain CDC15, active compounds read low
[2] = locus YBL105C, strain PKC1, active compounds read low
[3] = locus YBR135W, strain CKS1, active compounds read low
[4] = locus YBR136W, strain MEC1, active compounds read low
[5] = locus YBR160W, strain CDC28, active compounds read low
[6] = locus YDL017W, strain CDC7, active compounds read low
[7] = locus YDL028C, strain MPS1, active compounds read low
[8] = locus YDL101C, strain DUN1, active compounds read low
[9] = locus YDL108W, strain KIN28, active compounds read low
[10] = locus YDL132W, strain cdc53, active compounds read low
[11] = locus YDL214C, strain PRR2, active compounds read low
[12] = locus YDR052C, strain DBF4, active compounds read low
[13] = locus YDR054C, strain cdc34, active compounds read low
[14] = locus YDR226W, strain ADK1, active compounds read low
[15] = locus YDR477W, strain SNF1, active compounds read low
[16] = locus YER123W, strain YCK3, active compounds read low
[17] = locus YER133W, strain GLC7, active compounds read low
[18] = locus YFL009W, strain cdc4, active compounds read low
[19] = locus YFL029C, strain CAK1, active compounds read low
[20] = locus YFR003C, strain YPI1, active compounds read low
[21] = locus YFR019W, strain FAB1, active compounds read low
[22] = locus YFR028C, strain CDC14, active compounds read low
[23] = locus YGR040W, strain KSS1, active compounds read low
[24] = locus YGR052W, strain FMP48, active compounds read low
[25] = locus YGR092W, strain DBF2, active compounds read low
[26] = locus YHR030C, strain SLT2, active compounds read low
[27] = locus YHR079C, strain IRE1, active compounds read low
[28] = locus YHR082C, strain KSP1, active compounds read low
[29] = locus YHR205W, strain SCH9, active compounds read low
[30] = locus YIL147C, strain SLN1, active compounds read low
[31] = locus YJL095W, strain BCK1, active compounds read low
[32] = locus YJL128C, strain PBS2, active compounds read low
[33] = locus YJL157C, strain FAR1, active compounds read low
[34] = locus YJR016C, strain ILV3, active compounds read low
[35] = locus YJR066W, strain TOR1 (second series), active compounds read low
[36] = locus YJR066W, strain TOR1, active compounds read low
[37] = locus YKL048C, strain ELM1, active compounds read low
[38] = locus YKL067W, strain YNK1, active compounds read low
[39] = locus YKL101W, strain HSL1, active compounds read low
[40] = locus YKL193C, strain SDS22, active compounds read low
[41] = locus YKL203C, strain TOR2, active compounds read low
[42] = locus YLR113W, strain HOG1, active compounds read low
[43] = locus YLR133W, strain CKI1, active compounds read low
[44] = locus YLR403W, strain SFP1, active compounds read low
[45] = locus YML070W, strain DAK1, active compounds read low
[46] = locus YMR001C, strain CDC5, active compounds read low
[47] = locus YMR205C, strain PFK2 (second series), active compounds read low
[48] = locus YMR277W, strain FCP1, active compounds read low
[49] = locus YNL006W, strain LST8, active compounds read low
[50] = locus YNL020C, strain ARK1, active compounds read low
[51] = locus YNL161W, strain CBK1, active compounds read low
[52] = locus YNL183C, strain NPR1, active compounds read low
[53] = locus YNL207W, strain RIO2, active compounds read low
[54] = locus YNL222W, strain SSU72, active compounds read low
[55] = locus YNL307C, strain MCK1 (second series), active compounds read low
[56] = locus YOL078W, strain AVO1, active compounds read low
[57] = locus YOL136C, strain PFK27, active compounds read low
[58] = locus YOR061W, strain CKA2, active compounds read low
[59] = locus YOR119C, strain RIO1, active compounds read low
[60] = locus YOR231W, strain MKK1, active compounds read low
[61] = locus YOR329C, strain SCD5, active compounds read low
[62] = locus YPL031C, strain PHO85, active compounds read low
[63] = locus YPL153C, strain RAD53, active compounds read low
[64] = locus YPL204W, strain HRR25, active compounds read low
[65] = locus YPL209C, strain IPL1, active compounds read low
[66] = locus YPL256C, strain CLN2, active compounds read low
[67] = locus YPR025C, strain CCL1, active compounds read low
[68] = locus YPR106W, strain ISR1, active compounds read low
[69] = locus YPR111W, strain DBF20, active compounds read low
[70] = strain NNK1, active compounds read low
[71] = strain TSCII, active compounds read low

Measured: normalized growth

COc1ccc(C(CC(=O)c2ccccc2)Sc2ccccc2N)cc1OC (stereo not drawn)
inactive: [1] 0.977 | [2] 0.971 | [3] 0.98 | [4] 0.972 | [5] 0.98 | [6] 0.972 | [7] 0.979 | [8] 0.976 | [9] 0.974 | [10] 0.987 | [11] 0.948 | [12] 0.974 | [13] 0.971 | [14] 0.979 | [15] 0.958 | [16] 0.935 | [17] 0.954 | [18] 0.981 | [19] 0.966 | [20] 0.972 | [21] 0.963 | [22] 0.967 | [23] 0.946 | [24] 1.02 | [25] 0.959 | [26] 0.921 | [27] 0.95 | [28] 0.985 | [29] 0.935 | [30] 0.965 | [31] 0.947 | [32] 0.944 | [33] 0.965 | [34] 0.985 | [35] 1 | [36] 0.955 | [37] 0.977 | [38] 0.946 | [39] 0.927 | [40] 0.979 | [41] 0.99 | [42] 0.898 | [43] 0.952 | [44] 0.934 | [45] 0.941 | [46] 0.965 | [47] 0.958 | [48] 0.983 | [49] 0.984 | [50] 0.961 | [51] 0.978 | [52] 0.966 | [53] 0.975 | [54] 0.979 | [55] 0.974 | [56] 0.98 | [57] 0.955 | [58] 0.934 | [59] 0.962 | [60] 0.937 | [61] 0.971 | [62] 0.957 | [63] 0.978 | [64] 0.993 | [65] 0.984 | [66] 0.899 | [67] 0.976 | [68] 0.967 | [69] 0.979 | [70] 0.968 | [71] 0.973

Cc1cc(C)cc(Sc2ccc3nnc(-c4ccccc4)n3n2)c1
inactive: [1] 0.983 | [2] 0.988 | [3] 0.984 | [4] 0.977 | [5] 0.988 | [6] 0.986 | [7] 1 | [8] 0.973 | [9] 0.993 | [10] 0.977 | [11] 0.998 | [12] 0.986 | [13] 0.975 | [14] 0.982 | [15] 0.99 | [16] 0.972 | [17] 0.978 | [18] 0.979 | [19] 0.984 | [20] 0.991 | [21] 0.962 | [22] 0.987 | [23] 0.991 | [24] 1.09 | [25] 0.977 | [26] 1.08 | [27] 1.07 | [28] 1.07 | [29] 0.988 | [30] 1 | [31] 1.06 | [32] 0.933 | [33] 0.982 | [34] 0.979 | [35] 0.942 | [36] 1.11 | [37] 0.979 | [38] 0.999 | [39] 0.986 | [40] 0.983 | [41] 1.06 | [42] 0.978 | [43] 0.998 | [44] 1 | [45] 0.983 | [46] 0.981 | [47] 0.997 | [48] 0.986 | [49] 0.998 | [50] 1 | [51] 0.986 | [52] 1.1 | [53] 0.989 | [54] 0.983 | [55] 0.995 | [56] 0.992 | [57] 0.995 | [58] 0.986 | [59] 0.993 | [60] 1.05 | [61] 0.985 | [62] 0.978 | [63] 0.944 | [64] 0.965 | [65] 0.985 | [66] 1.04 | [67] 0.984 | [68] 0.977 | [69] 0.982 | [70] 0.98 | [71] 0.982

CC(=O)c1ccc(Cl)c(NS(=O)(=O)c2cc(Cl)c(Cl)cc2Cl)c1
inactive: [1] 0.906 | [2] 0.925 | [3] 0.91 | [4] 0.914 | [6] 0.925 | [8] 0.95 | [9] 0.905 | [10] 0.9 | [11] 0.868 | [12] 0.933 | [13] 0.909 | [15] 0.799 | [16] 0.794 | [17] 0.875 | [19] 0.898 | [20] 0.917 | [21] 0.881 | [22] 0.895 | [23] 0.805 | [24] 0.781 | [25] 0.631 | [27] 0.697 | [28] 0.735 | [29] 0.801 | [30] 0.904 | [31] 0.636 | [32] 0.835 | [33] 0.877 | [34] 0.921 | [35] 0.811 | [36] 0.719 | [37] 0.843 | [38] 0.864 | [39] 0.814 | [40] 0.906 | [41] 0.905 | [43] 0.865 | [44] 0.826 | [45] 0.811 | [46] 0.899 | [47] 0.905 | [48] 0.885 | [49] 0.925 | [50] 0.829 | [51] 0.921 | [52] 0.819 | [53] 0.906 | [55] 0.786 | [56] 0.9 | [57] 0.789 | [58] 0.744 | [59] 0.832 | [60] 0.704 | [61] 0.923 | [62] 0.788 | [63] 0.768 | [64] 0.763 | [65] 0.916 | [67] 0.912 | [68] 0.904 | [70] 0.894 | [71] 0.898
active: [5] 0.886 | [7] 0.89 | [14] 0.897 | [18] 0.881 | [26] 0.317 | [42] 0.648 | [54] 0.884 | [66] 0.664 | [69] 0.858
